Measured values reported in paper PMC4336329 (PLoS ONE, 2015).
Out of some 310,000 compounds screened, about 14,000 (4.5%) showed an effect of 50% or more. The effect is printed as a negative number. For the sample, strong results were picked, then their nearest neighbours and some compounds at random.

Target: human ether-à-go-go-related gene (hERG) potassium channel (human, UniProt Q12809)
Assay: primary screen, population patch clamp on CHO cells stably expressing hERG; higher = less effect of the substance
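Note: peak tail current of the secondary pulse compared with the same well before compound.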

human ether-à-go-go-related gene (hERG) potassium channel, sequence (Q12809 whole entry, looked up): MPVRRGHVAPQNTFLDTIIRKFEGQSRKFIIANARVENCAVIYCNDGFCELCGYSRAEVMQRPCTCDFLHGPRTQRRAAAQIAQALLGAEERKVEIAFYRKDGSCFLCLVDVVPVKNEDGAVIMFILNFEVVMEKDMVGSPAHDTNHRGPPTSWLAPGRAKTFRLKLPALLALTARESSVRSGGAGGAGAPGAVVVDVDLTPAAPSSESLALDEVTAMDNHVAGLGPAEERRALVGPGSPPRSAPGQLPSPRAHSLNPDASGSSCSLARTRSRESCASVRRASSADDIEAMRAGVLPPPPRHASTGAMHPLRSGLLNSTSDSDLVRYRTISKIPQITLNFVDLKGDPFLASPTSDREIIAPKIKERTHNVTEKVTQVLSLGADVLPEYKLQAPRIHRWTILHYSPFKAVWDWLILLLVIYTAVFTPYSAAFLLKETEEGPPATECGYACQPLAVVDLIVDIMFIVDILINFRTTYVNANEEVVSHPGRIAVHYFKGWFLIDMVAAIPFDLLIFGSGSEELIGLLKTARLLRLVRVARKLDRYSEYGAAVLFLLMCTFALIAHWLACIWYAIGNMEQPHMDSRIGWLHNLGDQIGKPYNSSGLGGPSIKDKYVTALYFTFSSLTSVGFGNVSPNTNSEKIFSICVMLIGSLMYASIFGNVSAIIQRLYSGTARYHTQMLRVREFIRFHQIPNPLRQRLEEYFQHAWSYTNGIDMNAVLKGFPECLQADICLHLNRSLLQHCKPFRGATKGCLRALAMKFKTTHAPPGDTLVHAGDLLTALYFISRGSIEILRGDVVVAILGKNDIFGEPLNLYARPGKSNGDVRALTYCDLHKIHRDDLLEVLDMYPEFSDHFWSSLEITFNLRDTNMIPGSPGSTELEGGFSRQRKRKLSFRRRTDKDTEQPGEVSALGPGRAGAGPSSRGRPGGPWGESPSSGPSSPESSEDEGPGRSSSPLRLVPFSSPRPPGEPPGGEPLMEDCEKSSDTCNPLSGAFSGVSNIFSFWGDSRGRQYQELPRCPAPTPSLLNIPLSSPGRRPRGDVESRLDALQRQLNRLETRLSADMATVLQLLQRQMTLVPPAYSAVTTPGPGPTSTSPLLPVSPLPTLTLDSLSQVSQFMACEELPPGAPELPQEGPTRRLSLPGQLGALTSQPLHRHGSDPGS

SMILES	hERG current change (%, negative = inhibition) at 10uM
CCNc1ccc([N+](=O)[O-])cc1	4.89%
COc1ccc(C(=O)c2coc3ccc(O)cc23)cc1	7.61%
COC(=O)c1cccc(Nc2ncnc3ccc(C)cc23)c1	-20.9%
CCn1c(=O)c2c(nc3n2CCCN3Cc2ccccc2)n(C)c1=O	-18.2%
Cc1cc(C(=O)NC2CC(C)(C)Cc3c2cnn3-c2cccc(F)c2)nn1C (stereo not shown)	-2.79%
N#Cc1ccc(OCC(=O)N2CCN(S(=O)(=O)c3cccc(Cl)c3)CC2)cc1	-71.4%
O=C(NC(=S)NNC(=O)[C@H]1C[C@@H]1c1ccccc1)c1ccc(F)cc1	3.86%
CN1C(=O)C2(C(C#N)=C(N)N(c3ccc(Cl)cc3)C3=C2C(=O)CC(C)(C)C3)c2ccccc21 (stereo not shown)	-6.79%
CCC(C)N(CCNC(=O)CC1Oc2ccc(C)cc2NC1=O)C1CCCCC1 (stereo not shown)	-71.5%
Cn1c(=O)n(Cc2ccccc2)c(=O)c2c1nc1n2CCN1Cc1ccco1	-36.7%
CCCCc1cc2ccccc2c(OCCN(C)C)n1.Cl	-61.9%
O=C(COC(=O)c1ccc2ncsc2c1)NCc1cccc(Cl)c1	-11.2%
CCc1cc(Cn2nc(-c3ccccc3)cc2C(=O)O)on1	-1.7%
COc1cccc(-n2nc(C(=O)O)c3ccccc3c2=O)c1	6.72%
Cc1cc(C(=O)NNC(=S)Nc2ccccc2C)cs1	18.8%
O=C(O)C(=O)O.OC(COC(c1ccc(F)cc1)c1ccc(F)cc1)CN1CCCC1 (stereo not shown)	-70.6%
Cc1ccc(C(=O)N/C(=C/c2ccco2)C(=O)NCCc2c[nH]c3ccccc23)cc1	-46%
CC(=O)c1cccc(NC(=O)c2ccco2)c1	7.09%
CCOC(=O)c1c(CN2CCN(C)CC2)oc2ccc(O)cc12	-38%
Cc1cc(/C=N/n2cnnc2)c(C)n1-c1cccc(Cl)c1	-22.2%
COc1ccc(-n2c(CN3CCOCC3)nc3ccccc3c2=O)c(OC)c1	22.9%
CCOC(=O)N1CCC(NC(=O)c2cc(-c3ccc(F)cc3)[nH]c2C)CC1	-0.721%

SMILES	hERG current change (%, negative = inhibition) at 10uM
CC(=O)N(Cc1ccc(Br)cc1)c1cccc(C)c1C	3.64%
Br.Cn1c(=N)n(CC(=O)O)c2ccccc21	-5.99%
CC1(C(=O)N/N=C/c2ccc3c(c2)OCO3)CC1(Br)Br (stereo not shown)	-5.57%
COc1ccccc1N1CCN(C2CCN(C(=O)c3cc(OC)c(OC)c(OC)c3)CC2)CC1	-23.1%
COc1ccc(CNC(=O)CN(CCC(C)C)S(=O)(=O)c2ccc3c(c2)OCCO3)cc1	-7.73%
O=C(c1cccnc1)N1c2ccccc2Sc2ccccc21	-18.1%
Cc1cc(OCCCC(=O)NCCN2C(=O)S/C(=C\c3cccnc3)C2=O)ccc1Cl	-6.35%
COc1ccc(-n2nnc3c(SCC(=O)Nc4ccc5c(c4)OCCO5)ncnc32)cc1	0.643%
CS(=O)(=O)c1cccc(-c2nnc(NC(=O)CCS(=O)(=O)c3ccccc3)o2)c1	3.82%
CCN(CC(=O)Nc1ccc(NC(C)=O)cc1)C(=O)COc1ccc2ccccc2c1	-10.1%
O=C(CC1C(=O)NCCN1CC1CCCCC1)NCc1ccc(F)cc1 (stereo not shown)	-20.3%
CC(/C=N/n1c(-c2cc(C)[nH]n2)n[nH]c1=S)=C\c1ccccc1	14.7%
CSCCC(NC(=O)COc1ccccc1)C(=O)N1CCN(C(C)=O)CC1 (stereo not shown)	-5.67%
CSc1scc2c1-c1nc(SCC(=O)C(C)(C)C)ncc1CC2	11%
CCCNC(=O)c1ccc2nc(-c3ccccc3)c(-c3ccccc3)nc2c1	9.38%
CCn1c(CNC(=O)c2cccnc2)cc2ccccc21	2.41%
O=C(COC(=O)c1cccnc1Nc1cccc(C(F)(F)F)c1)NCCN1C(=O)CSC1=O	-58.7%
Cc1ccc(S(=O)(=O)N(C)CC(=O)N2CCN(Cc3ccc4c(c3)OCO4)CC2)cc1	-66.6%
Cc1cc(C)n2nc(SCCOc3ccccc3F)nc2n1	-22.7%
CC(C)OCCCn1c(=O)c2ccccc2n2c(CCC(=O)NC3CCN(Cc4ccccc4)CC3)nnc12	-51.4%
CSc1ccc(CN2CCC(C(=O)NCc3ccc(C)cc3)CC2)cc1.O=C(O)C(=O)O	-87.6%
COc1cc(/C=C/C(=O)c2ccc(Cl)s2)cc(OC)c1O	-74.4%

SMILES	hERG current change (%, negative = inhibition) at 10uM
COc1ccc(OC)c(Nc2ncnc3ccccc23)c1.Cl	-18.6%
O=C(Nc1cccnc1)c1ccc(S(=O)(=O)N2CCCCCC2)cc1	5.14%
Cc1cccc(C)c1NC(=O)CSc1nnc(C)c(=O)[nH]1	15.1%
O=C(COc1ccc(Cl)cc1)N1CCN(S(=O)(=O)c2ccc(Cl)cc2)CC1	-11.9%
Cc1coc2cc3oc(=O)c(CCC(=O)N4C[C@H]5C[C@@H](C4)c4cccc(=O)n4C5)c(C)c3cc12	-42.5%
CCC(CC)C(=O)Nc1ccc([N+](=O)[O-])cn1	10.8%
COc1ccccc1N1CCN(C2CCN(S(=O)(=O)c3ccc(NC(C)=O)cc3)CC2)CC1	0.727%
Cc1ccc(C(=O)Nc2ccc(CN3CCCCC3)cc2)c(C)c1	-35.2%
C/C(Cl)=C/Cn1c(SC(C)C)nc2c1c(=O)[nH]c(=O)n2C	-6.63%
COc1cccc(Nc2nc(CN3CCOCC3)nc3sc4c(c23)CCCC4)c1	-53.1%
COc1ccc(NC(C)=O)cc1NC(=O)CN1CCN(C(=O)c2ccco2)CC1	13.9%
COc1ccc(NC(=O)CN(C)C(=O)C2CC(=O)N(Cc3ccc(C)cc3)C2)cc1 (stereo not shown)	4.41%
CC1CC(C)CN(C(=O)CSc2nc(Cc3cccs3)nc3ccccc23)C1 (stereo not shown)	-13%
Cc1ccc(NC(=O)CN(C)Cc2cc(=O)n3ccsc3n2)cc1	-7.66%
CCOC(=O)C1CSC(CC(=O)Nc2ccc(OCC)cc2)C(=O)N1 (stereo not shown)	-5.69%
CSc1cccc(NC(=O)c2ccccn2)c1	7.57%
Cc1cc(Cl)ccc1OCCCC(=O)N1CCOCC1	-25%
O=C(NCCCn1ccnc1)c1cc(-c2ccncc2)nc2ccccc12	-56.3%
CCOC(=O)C1(C)C=C(Nc2ccccc2)C(=O)N1c1ccccc1 (stereo not shown)	25.7%
CN(CC(=O)Nc1ccc(Cl)c(C(F)(F)F)c1)Cc1cc(=O)n2ccsc2n1	-82.8%
CCN1CCN(c2ccc(S(=O)(=O)N3CCOCC3)cc2NC(=O)/C=C/c2ccc(OC)cc2OC)CC1	-17.2%
Cc1ccc(CN2CCN(Cc3nc(C(C)C)cs3)CC2CCO)cc1 (stereo not shown)	-68.5%

SMILES	hERG current change (%, negative = inhibition) at 10uM
COc1ccccc1C1CCN(Cc2ccc(C)cc2)CC1	-90%
CN(C)CCCN1C(=O)CSC1c1ccc([N+](=O)[O-])cc1.Cl (stereo not shown)	-46%
Clc1ccc2[nH]c3c(NCCCN4CCOCC4)ncnc3c2c1	-69.9%
Br.O=C(CN1CCSC1=NCc1ccccc1)c1ccc(Cl)cc1	-53.9%
CCc1ccccc1N(CC(=O)NCc1ccco1)C(=O)CCC(=O)Nc1ccccn1	-7.41%
O=C(c1ccccc1)N1CCN(c2ncnc3sc4c(c23)CCC4)CC1	-56%
CN(CCc1ccccn1)C(=O)c1cccnc1Oc1ccc(Cl)cc1	-19.5%
Cc1ccc(OCCNC(=O)c2ccccc2O)cc1	8.04%
Cc1cc(OCc2cccc(S(=O)(=O)N3CCOCC3)c2)ccc1Cl	-9.12%
COc1ccc(/C=C(\NC(=O)c2ccc([N+](=O)[O-])cc2)C(=O)NCCCn2ccnc2)cc1	-69.4%
COC(=O)C1CSc2[nH]c(=O)sc2C1c1ccc(OC)c(OC)c1 (stereo not shown)	0.0419%
COc1ccc(OC)c(-c2nc(C(=O)NC3CCN(Cc4ccccc4)CC3)cc3c2[nH]c2ccccc23)c1	-43.5%
Cc1ccc(NC(=S)N(CCCN2CCN(C)CC2)Cc2cccs2)cc1C	-57%
CCOC(=O)N1CCN(C(=O)c2ccc(CNS(=O)(=O)c3ccc(OC)cc3)cc2)CC1	-4.84%
CCC(C)n1c(SCC(=O)Nc2cc(C(C)(C)C)nn2-c2ccccc2)nc2ccccc2c1=O (stereo not shown)	3.57%
O=C(NC1CCS(=O)(=O)C1)/C(=C/c1ccc(Cl)cc1)NC(=O)c1ccccc1 (stereo not shown)	-55%
Cc1ccc(NC(=O)N(CCCN2CCOCC2)Cc2cccnc2)cc1C	-10.8%
COc1ccc(CN(CC2CCCO2)C(=O)CN2C(=O)COc3ccccc32)cc1OC (stereo not shown)	-15.8%
COc1ccc2c(=O)c3c(=O)n(Cc4ccco4)c(-c4cc(OC)c(OC)c(OC)c4)nc3oc2c1	-16%
COc1ccc(C(CCN2CCN(c3ccccc3)CC2)c2c(O)cc(OC)cc2OC)cc1 (stereo not shown)	-30.5%
COc1ccc(CCNCc2ccc(OCc3ccc(Cl)nc3)c(OC)c2)cc1OC.Cl	-63.3%
CCSCCc1nnc(NC(=O)Nc2cccc(C(F)(F)F)c2)s1	15.2%
